D1 potentiator: human D1 dopamine receptor positive modulation. P21728. HEK293 TREx D1 cells, calcium flux, dopamine EC20 potentiation. potentiation, % at 10 µM. 360,000 tested, 0.036% active; in the data active means potentiation above about 30%
Target sequence (P21728 whole entry, looked up): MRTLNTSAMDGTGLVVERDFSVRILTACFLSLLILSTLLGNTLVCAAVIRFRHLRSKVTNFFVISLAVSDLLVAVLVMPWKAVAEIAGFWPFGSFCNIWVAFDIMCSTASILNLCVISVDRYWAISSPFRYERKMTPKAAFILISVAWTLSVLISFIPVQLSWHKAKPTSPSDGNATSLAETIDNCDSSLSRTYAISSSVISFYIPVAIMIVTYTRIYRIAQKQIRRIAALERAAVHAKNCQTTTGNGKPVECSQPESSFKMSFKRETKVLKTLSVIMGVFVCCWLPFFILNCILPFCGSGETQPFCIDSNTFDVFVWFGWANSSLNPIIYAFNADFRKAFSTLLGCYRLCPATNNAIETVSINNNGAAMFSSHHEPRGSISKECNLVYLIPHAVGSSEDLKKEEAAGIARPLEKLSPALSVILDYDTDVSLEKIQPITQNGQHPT
D3 ag: activates the human D3 dopamine receptor; P35462; D3R DiscoveRx beta-arrestin cells, luminescence, 90 min; max activation, %; 410,000 tested, 0.58% active; in the data active means max activation above about 30%
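Cells at 1500/well, incubated overnight, then treated with pinned compounds (dopamine as control) for 90 min at 37 degrees C. DiscoveRx reagent added for 30 - 60 minutes at room temperature; luminescence read.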
DRD3 antagonist: D3 dopamine receptor (human) antagonism; P35462; D3R cells, DiscoveRx beta-arrestin luminescence, antagonist mode; stronger effect = lower value; max response, negative = inhibition, %; 360,000 tested, 2.5% active; in the data active means max response below about -50%; inconclusive means no clear call, values can overlap the other calls
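Cells expressing the human receptor were seeded at 1500 cells/well, incubated overnight at 37 degrees C in 5% CO2, then exposed to library compounds with dopamine controls for 90 minutes at 37 degrees C before luminescent detection.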
D1 ag: activates the human D1 dopamine receptor. P21728. HEK293 T-REx D1 cells, calcium flux, agonist mode. activation, % at 2 µM. 360,000 tested, 1% active; in the data active means activation above about 30%
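Inducible HEK293 T-REx D1 cells, force-coupled to calcium signalling, were plated at 4000 cells/well with tetracycline and held overnight at 30 C. After no-wash calcium dye loading, compound-evoked calcium rise over 180 s flagged agonists.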
D1 antag: human D1 dopamine receptor antagonism; P21728; HEK293 TREx D1 cells, calcium flux, dopamine EC80; stronger effect = lower value; activity change, negative = inhibition, % at 10 µM; 360,000 tested, 3.2% active; in the data active means activity change below about -30%
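Tetracycline-induced HEK293 T-REx cells with force-coupled D1 receptor were loaded with a no-wash calcium dye. Compound was added after a 10 s baseline and read kinetically for 180 s; EC80 dopamine was then added and calcium flux followed another 180 s.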
Of the large screens only hits and unclear results are named; the others gave an inactive call; ! = not active in a repeat. Compounds with a hit are over-represented: about 6.1% of the library has one in this group of screens.

CCCCNC(=O)C(NC(=O)c1ccc(C(F)(F)F)cc1)C(=O)c1ccccc1 (stereo not given)	none (no result: D1 potentiator, D1 ag, D1 antag)
Cc1ccnc(NC(c2ccccc2)c2ccc3cccnc3c2O)c1 (stereo not given)	none (no result: D1 potentiator, D1 ag, D1 antag)
C[C@]1(O)CC(=O)C=C[C@H]1Nc1ccccc1	DRD3 antagonist -52 (no result: D1 potentiator, D1 ag, D1 antag)
OC1CCC(NC(=S)Nc2ccc(SC(F)F)cc2)CC1 (stereo not given)	DRD3 antagonist inconclusive
Cc1cccc(Nc2nc(N)nc(CN3CCN(c4ccccc4)CC3)n2)c1	none
Cc1cccc(Oc2nc3ccccn3c(=O)c2/C=C(\C#N)C(=O)NC2CCS(=O)(=O)C2)c1 (stereo not given)	none
CC(C)(C)C(=O)OCOC(=O)[C@@H]1N2C(=O)[C@@H](N=CN3CCCCCC3)[C@H]2SC1(C)C	D3 ag 32!
CCCCS(=O)(=O)c1oc(-c2cccs2)nc1S(=O)(=O)c1ccc(F)cc1	D1 ag 81 (no result: DRD3 antagonist)
COc1ccc(OC)c(-n2nnc(-c3nc(-c4ccc5c(c4)OCO5)no3)c2C)c1	none (no result: DRD3 antagonist)
COc1cc(/C=C/C(=O)NC(=O)c2ccccc2O)ccc1O	none
COc1cccc(C(c2nnnn2C2CCCCC2)N2CCN(C/C=C/c3ccccc3)CC2)c1OC (stereo not given)	DRD3 antagonist -118 (no result: D1 potentiator, D1 ag, D1 antag)
CN1CCc2c(sc3c2C(=O)NC(c2cccs2)N3)C1 (stereo not given)	D1 antag -48
O=C(O)CCN(CCC(=O)O)S(=O)(=O)c1ccccc1	none
NC(=O)C1CCN(C(=O)COc2ccc(Nc3ccccc3)cc2)CC1	none
CCCCCOc1ccccc1Cn1c(=O)oc2ccc(C)cc21	D1 antag -48 (no result: DRD3 antagonist)
Cc1nc(N2CCN(Cc3ccccc3)CC2)nc2c1C(=O)CC(C)C2 (stereo not given)	DRD3 antagonist -60
Cc1ccc(CSCCNS(=O)(=O)c2ccc(C)cc2)cc1	D1 antag -40
CCCN1CCN(C(=O)c2noc3c2COc2ccc(C)cc2-3)CC1	DRD3 antagonist -64.3
Cc1ccc(NC(=O)CN2C(=O)NC3(CCCCCC3)C2=O)cc1Cl	none (no result: D1 potentiator)
Cc1ccc(OCCn2cc(C(=O)C3CCCCC3)c3ccccc32)cc1	none (no result: DRD3 antagonist)
Cc1onc(-c2ccc(Cl)cc2)c1-c1ccnn1S(=O)(=O)c1cccc(C(F)(F)F)c1	none
CC(C)(C)c1nnc2sc(SCC(=O)NCc3ccco3)nn2c1=O	D1 antag -32.5 (no result: D1 potentiator)
COc1cc([N+](=O)[O-])c(N2CCOCC2)c([N+](=O)[O-])c1OC	D1 antag -33.5
O=C(CSc1nnc2ccccn12)NNC(=O)c1cccc(Cl)c1	DRD3 antagonist inconclusive (no result: D1 potentiator, D1 ag, D1 antag)
Cc1ccc(CCNC(=O)c2cc3c(s2)-c2c(C)cccc2OC3)cc1	none (no result: DRD3 antagonist)
COc1ccc(NC(=O)C2CCCN(c3nnc(C)c4c(C)n(-c5ccccc5)nc34)C2)cc1Cl (stereo not given)	none (no result: DRD3 antagonist)
CCn1nccc1C(=O)Nc1nc2ccccc2n1CCN1CCCCC1	DRD3 antagonist -87
COc1ccc(OC)c(-n2c(SCC(N)=O)nnc2-c2c[nH]c3ccccc23)c1	none (no result: D1 potentiator)
COc1ccc(N/C(N)=N/c2nc(C)cc(C)n2)cc1	none (no result: D1 potentiator, D1 ag, D1 antag)
CCc1nn(C(C)C(=O)NCCN2CCCCCC2)c(=O)c2cc3occc3n12 (stereo not given)	none
COC(=O)CC1c2ccccc2S(=O)(=O)N1Cc1ccccc1 (stereo not given)	none
Cc1nn2c(COc3ccc(NC(=O)c4ccccc4Cl)cc3)nnc2c2ccccc12	none
CCNC(=O)c1c(NC(=O)c2nc(S(=O)(=O)CC)ncc2Cl)sc2c1CCCC2	D1 antag -54.5 (no result: DRD3 antagonist)
COc1ccc(NC(=O)NNC(=O)COc2ccc3ccccc3c2)cc1OC	D1 antag -49
Cc1sc2nc(C3CC3)nc(SCC(=O)N3CCCc4ccccc43)c2c1C	none (no result: D3 ag, DRD3 antagonist)
CCCNC(=O)Nc1nc2ccccc2s1	D1 antag -72
COc1ccccc1CN(C)C(=O)c1cccc(S(=O)(=O)N2CCc3ccccc3C2)c1	none
O=C1C(=O)c2ccccc2C(O)=C1c1ccccc1F	DRD3 antagonist -72
CN(C)C(CNC(=S)Nc1ccccc1Cl)c1cccnc1 (stereo not given)	none
COc1ccc(S(=O)(=O)c2c(Nc3ccc(F)cc3)sc(C(=O)c3ccc4c(c3)OCO4)c2N)cc1	D1 ag 43.1 (no result: DRD3 antagonist)
Cc1ccc(S(=O)(=O)c2c(Nc3ccccc3)sc(C(=O)c3ccc4c(c3)OCO4)c2N)cc1	D1 ag 64.4 (no result: DRD3 antagonist)
CCOC(CNC(=O)c1ccc(N2CCc3ccccc32)c([N+](=O)[O-])c1)OCC	DRD3 antagonist -67, D1 antag -37
O=C(Nc1cccc(S(=O)(=O)NC2=NCCCCC2)c1)c1cc(-c2ccccc2Cl)nc2ccccc12	D1 antag -36
COc1cccc(OCCSc2nc3ccccc3n2CC(=O)N2CCCCC2)c1	none (no result: DRD3 antagonist)
Cn1cc(S(=O)(=O)N2CCCCCC2)cc1C(=O)N1CCN(c2ccc(Cl)cc2)CC1	none (no result: DRD3 antagonist)
CCCn1c2ccccc2c2cnn(CC(=O)N(CCCOC(C)C)Cc3ccco3)c(=O)c21	none (no result: DRD3 antagonist)
O=[N+]([O-])c1ccc(Nc2ccc(Cl)cc2)nc1	none
O=C1CCN(Cc2ccccc2)C=C1C(=O)c1ccccc1	D3 ag 47 (no result: D1 potentiator, D1 ag, D1 antag)
CC1Cc2ccccc2N1CC(=O)Nc1ccc(N2CCOCC2)cc1 (stereo not given)	none
CCOC(=O)C1CCCN(c2c(N3CCN(c4ccccn4)CC3)c(=O)c2=O)C1 (stereo not given)	D1 antag -52
N/C(=N\S(=O)(=O)c1cc(C(F)(F)F)cc(C(F)(F)F)c1)c1ccc(Cl)cc1	D1 antag -77.5
CCOC(=O)C1CCN(Cc2nc3ccc(Cl)cc3n2CCO)CC1	DRD3 antagonist -66
CC1CCN(CC(=O)Nc2ccc(S(=O)(=O)N3CCCC(C)C3)cc2)CC1 (stereo not given)	D1 antag -32
O=c1[nH]c(-[n+]2ccccc2)c(/C=N/NC([S-])=Nc2ccccc2)s1	D1 ag 174
CN(C)S(=O)(=O)c1ccc2c(c1)C(=O)c1cc(S(=O)(=O)N(C)C)ccc1CC2	none (no result: D3 ag, DRD3 antagonist, D1 antag)
NS(=O)(=O)c1ccc(CCNC/C=C/c2ccccc2)cc1	DRD3 antagonist -70.9
CC1CN(C(=O)Cn2cnc3c2c(=O)n(C)c(=O)n3C)CC(C)O1 (stereo not given)	DRD3 antagonist inconclusive
CCCC1=C(C(=O)OCC)C(c2ccco2)C(C#N)=C(N)O1 (stereo not given)	D3 ag 48
COc1ccc(OC)c(CNC(=O)c2ccc3c(c2)c(C)c(C)n3Cc2ccc(Cl)cc2)c1	none (no result: DRD3 antagonist)
CN(CCNC(=O)c1ccc(CS(=O)(=O)c2c(Cl)cccc2Cl)o1)CCc1ccccc1	DRD3 antagonist inconclusive, D1 antag -56.5
Cc1ccc(C(=O)C2CCN(CC(=O)N3CCN(c4ccc(F)cc4)CC3)CC2)cc1	DRD3 antagonist inconclusive, D1 antag -31
Cc1cc(NS(=O)(=O)c2ccc(NC(=O)/C=C/c3ccc(C)o3)cc2)nc(C)n1	none

High-throughput results (PubChem)
